# PubChem BioAssay
# Calls of active or inactive are those of the source.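 Rule for the calls, unless noted: active = inhibition at or above 50% at 10 µM; inactive = inhibition below 50%.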
# Legend:
# [1] = inhibitors of TNFa-induced NFkB p65 translocation, primary screen, imaging, HUVEC, MLSMR starter and 10KST1 sets (AID 438;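 active = inhibition above 20% together with a positive visual image hit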;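 note: compound added about 3h40 before a 20 min TNFalpha stimulation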;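 for inhibition: signal is the nuclear over cytoplasmic p65 intensity ratio per well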); details: HUVEC TNFa-induced p65 nuclear translocation; cell count: measured here: nuclei count (cytotoxicity indicator), at 2.08 µM; inhibition: at 2 µM, stronger effect = higher value, 0% TNFa-plus-vehicle, 100% no-TNFa wells
# [2] = inhibitors of mutant huntingtin aggregation, primary screen, imaging, exon1htt(103Q)mCFP cells, high-content imaging (AID 483;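 active = visual image review flags a hit and inhibition of aggregation exceeds 20%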;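 note: compound exposure lasted 3 days before fixation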;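 for nuclei count: percent of the per-plate median nuclei count of sample wells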); details: exon1htt(103Q)mCFP cell line, aggregate imaging, at 2 µM; inhibition of aggregation: stronger effect = higher value; nuclei count: measured here: cell count, toxicity
# [3] = inhibitors of E-selectin induction by TNFa, primary screen, imaging, HUVEC, immunofluorescence, MLSMR starter and 10KST1 sets (AID 487;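 active = visually confirmed hit in the image check and inhibition above 20%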;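 for inhibition: signal is fraction of cell area covered by stained E-selectin grains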;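 for nuclei count: 100% = median nuclei count of all wells on the same plate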); details: HUVEC TNFalpha-induced E-selectin immunofluorescence imaging, at 2 µM; inhibition: stronger effect = higher value; nuclei count: measured here: cell number, toxicity
# [4] = biological target: Voltage-gated potassium channel subunit beta-2 (Rattus norvegicus) (UniProt P62483); test: KvBeta enzyme negative modulators, primary screen, biochemical, NADPH fluorescence (AID 622;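 active = fluorescence slope higher than the sample average by over 3 SD, cut at about -0.22 in these data, passing the limit was not always enough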;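 note: slope of raw intensity against log time taken from 70 to 1610 s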); details: recombinant KvBeta, 4-cyanobenzaldehyde reduction, at 10 µM, stronger effect = higher value
# [5] = biological target: Voltage-gated potassium channel subunit beta-2 (Rattus norvegicus) (UniProt P62483); test: KvBeta positive modulators, primary screen, biochemical, NADPH fluorescence (AID 623;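 active = NADPH fluorescence slope more negative than the mean of all samples by about 3 SD, 99.7% confidence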;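 note: fluorescence intensity change per second fitted from 20 to 320 s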); details: Recombinant KvBeta, NADPH fluorescence decrease slope, 10 min; at 10 µM; stronger effect = lower value
# [6] = biological target: Alpha-2C adrenergic receptor (Homo sapiens) (UniProt P18825); test: modulators of alpha2C/GIRK thallium flux, primary screen, cell-based, HEK293 alpha2C/GIRK1/2 (AID 624;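 active = fluorescence slope after compound addition differing from the mean of all screened samples at 99.7% confidence, in either direction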;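 note: slope of fluorescence ratio to pre-addition baseline per second over 15 to 24 s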); details: thallium flux BTC fluorescence, at 10 µM, actives lie on both sides
# [7] = inhibitors of Sendai virus-induced IRF3 signaling, primary screen, TLR/RLR signaling modifier project, cell-based, Sendai virus stimulus, luciferase, 10K MLSCN set (AID 602276); details: HEK293 RL24 IRF3 luciferase reporter, at 10 µM, stronger effect = higher value;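 note: firefly luciferase from ISG56 promoter only with Renilla not read in this screen; 0% = Sendai virus plus DMSO and 100% = medium plus DMSO without virus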
# [8] = inhibitors of poly I:C-induced TLR3 signaling, primary screen, cell-based, poly I:C stimulus, luciferase, 10K MLSCN set (AID 602277;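 active = inhibition of the reporter signal at or above 50%; inactive = inhibition below 50%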); details: HEK293-TLR3 RL24 IRF3 luciferase reporter, at 10 µM, stronger effect = higher value
# Chain of Voltage-gated potassium channel subunit beta-2 (Rattus norvegicus) (P62483 whole entry, looked up): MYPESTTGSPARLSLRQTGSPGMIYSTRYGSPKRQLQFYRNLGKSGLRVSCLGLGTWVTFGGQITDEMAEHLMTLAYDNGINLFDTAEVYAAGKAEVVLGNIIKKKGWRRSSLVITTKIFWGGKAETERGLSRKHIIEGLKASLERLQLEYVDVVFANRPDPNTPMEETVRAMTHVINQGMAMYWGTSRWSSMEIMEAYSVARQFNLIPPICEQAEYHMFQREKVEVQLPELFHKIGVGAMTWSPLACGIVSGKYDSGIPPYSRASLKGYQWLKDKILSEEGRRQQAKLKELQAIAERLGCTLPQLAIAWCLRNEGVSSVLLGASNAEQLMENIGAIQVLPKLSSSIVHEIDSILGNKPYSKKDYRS
# Chain of Alpha-2C adrenergic receptor (Homo sapiens) (P18825 whole entry, looked up): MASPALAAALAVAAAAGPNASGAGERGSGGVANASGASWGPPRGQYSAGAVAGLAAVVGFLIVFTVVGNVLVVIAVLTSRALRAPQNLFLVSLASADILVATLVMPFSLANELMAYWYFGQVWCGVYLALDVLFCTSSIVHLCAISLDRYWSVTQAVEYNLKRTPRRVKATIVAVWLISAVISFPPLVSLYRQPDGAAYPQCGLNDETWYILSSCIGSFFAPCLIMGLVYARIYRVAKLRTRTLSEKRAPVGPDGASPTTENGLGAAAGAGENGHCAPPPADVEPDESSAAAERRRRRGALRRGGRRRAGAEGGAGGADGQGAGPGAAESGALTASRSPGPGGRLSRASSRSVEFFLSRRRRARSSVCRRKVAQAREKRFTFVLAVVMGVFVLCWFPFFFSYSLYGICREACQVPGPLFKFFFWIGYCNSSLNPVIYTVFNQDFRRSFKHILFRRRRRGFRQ
SMILES,cell count [1],inhibition [1],inhibition of aggregation [2],nuclei count [2] [%],inhibition [3],nuclei count [3] [%],fluorescence slope [4],NADPH fluorescence slope [5],slope [6],inhibition [7],inhibition [8]
CCCn1cnc2c(cnn2-c2ccc(F)cc2)c1=O,451,5.5% (inactive),11.2% (inactive),85.6,-41.5% (inactive),124,-0.536 (inactive),1.4e-05 (inactive),0.00574 (inactive),-35.2% (inactive),-147% (inactive)
O=C1c2ccccc2C(Nc2ccc(F)c(Cl)c2)N1Cc1ccco1 (stereo unspecified),778,-11.6% (inactive),-4.9% (inactive),110,-37.8% (inactive),105,-0.442 (inactive),-5.5e-05 (inactive),0.0049 (inactive),5.4% (inactive),26.8% (inactive)
CCOC(=O)c1[nH]c(C)c(C(=O)Nc2ccc(Cl)cc2)c1C,709,-1.6% (inactive),-32.6% (inactive),89.1,-32% (inactive),114,-0.591 (inactive),2.4e-05 (inactive),0.00669 (inactive),6.23% (inactive),-11% (inactive)
N#Cc1cc2ccc(N3CCOCC3)cc2cc1C#N,421,-6.5% (inactive),9.5% (inactive),76.5,-341% (inactive),103,-0.0128 (active),1.2e-05 (inactive),0.00303 (inactive),7.25% (inactive),26.1% (inactive)
O=C(NCC1CCCO1)C1CCCN(S(=O)(=O)c2cccc3nsnc23)C1 (stereo unspecified),801,-1.6% (inactive),30.3% (inactive),122,-30.2% (inactive),114,-0.434 (inactive),6e-05 (inactive),0.00536 (inactive),0.526% (inactive),-1.36% (inactive)
CC(=O)c1ccc(OC(=O)c2cccs2)cc1,305,3.8% (inactive),-6.3% (inactive),99.1,-41.6% (inactive),105,-0.498 (inactive),-1.8e-05 (inactive),0.00631 (inactive),-3.03% (inactive),22.4% (inactive)
COC(=O)c1cc(OC)c(OCc2cc(C(=O)OC)oc2C)c(OC)c1,753,1.5% (inactive),-6.3% (inactive),106,32.8% (inactive),85.7,-0.396 (inactive),-6.5e-05 (inactive),0.00675 (inactive),17% (inactive),34.7% (inactive)
CN(CC(=O)N1CCCc2c1c(=O)oc1ccc(O)cc21)Cc1ccccc1,418,5.7% (inactive),-21% (inactive),97.1,-85.3% (inactive),117,-0.258 (inactive),-4.5e-05 (inactive),0.00473 (inactive),11.5% (inactive),27.4% (inactive)
CCn1cc(S(=O)(=O)CC(=O)Nc2ccc(OC)cc2)c2ccccc21,624,-2.4% (inactive),7% (inactive),82.1,-16.8% (inactive),115,-0.528 (inactive),-4.7e-05 (inactive),0.00751 (inactive),7.03% (inactive),16.6% (inactive)
Cc1nc2scc(-c3cccs3)c2c(=O)n1-n1cccc1,506,10.6% (inactive),10.9% (inactive),102,-398% (inactive),140,-0.333 (inactive),1.9e-05 (inactive),0.00572 (inactive),4.56% (inactive),18.4% (inactive)
CCc1nnc(NC(=O)CSc2nnc(-c3ccc(OC)cc3)n2C)s1,648,14.3% (inactive),21.9% (inactive),66.3,5.4% (inactive),112,-0.609 (inactive),-3e-05 (inactive),0.00434 (inactive),12.5% (inactive),20.1% (inactive)
Nc1c(C(=O)NCCN2CCOCC2)c2nc3ccccc3nc2n1-c1ccc2c(c1)OCO2,337,-8.4% (inactive),-2.4% (inactive),96.7,-53.1% (inactive),74,-0.348 (inactive),-6.2e-05 (inactive),0.00388 (inactive),11.3% (inactive),16.5% (inactive)
COC(=O)CCC(=O)Nc1cccc(Cl)c1,205,42.5% (active),5% (inactive),99.2,-12.1% (inactive),94.4,-0.593 (inactive),-3.8e-05 (inactive),0.00629 (inactive),3.5% (inactive),17.1% (inactive)
CN(C)C(=O)N1CCN(C(=O)c2ccco2)CC1,827,-15.9% (inactive),17.6% (inactive),99.6,-69.2% (inactive),114,-0.601 (inactive),5.7e-06 (inactive),0.00702 (inactive),-4.34% (inactive),19.5% (inactive)
CCOC(=O)C1CN(S(=O)(=O)c2ccc(C)cc2)CCN1S(=O)(=O)c1ccc(C)cc1 (stereo unspecified),339,3.3% (inactive),-36.8% (inactive),117,-114% (inactive),122,-0.591 (inactive),3.6e-05 (inactive),0.00631 (inactive),8.55% (inactive),11% (inactive)
O=C(c1ccco1)N1CCN(C2=NS(=O)(=O)c3ccccc32)CC1,596,-18.6% (inactive),-11.3% (inactive),105,-3% (inactive),104,-0.463 (inactive),-1.3e-05 (inactive),0.00424 (inactive),4.61% (inactive),31.2% (inactive)
O=C(CSc1nnnn1-c1ccc2c(c1)OCO2)NCc1cccs1,240,4.8% (inactive),2.8% (inactive),90.3,-66.6% (inactive),98.8,-0.447 (inactive),9.8e-06 (inactive),0.00659 (inactive),33.3% (inactive),-10.4% (inactive)
Oc1ccccc1-c1cc(C(F)(F)C(F)F)[nH]n1,337,-1% (inactive),1.9% (inactive),105,46.4% (inactive),106,-0.332 (inactive),-2e-05 (inactive),0.00606 (inactive),-13.1% (inactive),-54.6% (inactive)
Cc1nc(NC2=NCN(CC3CCCO3)CN2)nc2ccccc12 (stereo unspecified),346,-11.7% (inactive),28.4% (active),84.3,29% (inactive),98.5,-0.548 (inactive),-8.4e-06 (inactive),0.00499 (inactive),15.3% (inactive),28.6% (inactive)
O=C(NCCCCNC(=O)c1c(F)c(F)c(F)c(F)c1F)c1c(F)c(F)c(F)c(F)c1F,778,1% (inactive),10.7% (inactive),104,-48.4% (inactive),110,-0.308 (inactive),3.6e-05 (inactive),0.00647 (inactive),12.8% (inactive),20% (inactive)
CCOC(=O)C1=C(C)NC(C)=C(C(=O)OCC)C1c1cc(N)ccc1OC(F)F,181,-11% (inactive),22.6% (inactive),83.8,-12.2% (inactive),96.5,-0.445 (inactive),4.3e-05 (inactive),0.00592 (inactive),8.52% (inactive),28.4% (inactive)
CN(C)S(=O)(=O)c1ccc2c(c1)c(=O)c(C(=O)NCCCN1CCCCCC1)cn2C,707,-2.8% (inactive),4.4% (inactive),101,-51.2% (inactive),106,-0.601 (inactive),-3.3e-05 (inactive),0.00602 (inactive),0.741% (inactive),31.9% (inactive)
Cc1ccc(CNC(=O)COC(=O)c2c(C)noc2C)cc1,581,6.9% (inactive),23.2% (inactive),89.7,46% (inactive),57.1,-0.449 (inactive),-4.4e-05 (inactive),0.00349 (inactive),-1.51% (inactive),16.4% (inactive)
COc1ccc(NC(=O)CN(c2ccc(C(C)C)cc2)S(=O)(=O)c2c(C)noc2C)cc1OC,787,3.4% (inactive),-119% (inactive),123,-24.6% (inactive),108,-0.617 (inactive),2e-05 (inactive),0.00605 (inactive),18.3% (inactive),41.9% (inactive)
CCOC(=O)c1sc(N)c(C(=O)OCC)c1COC(=O)C1CC(=O)N(Cc2ccco2)C1 (stereo unspecified),780,2.9% (inactive),-82.9% (inactive),104,-33.4% (inactive),116,-0.526 (inactive),-4.5e-05 (inactive),0.00648 (inactive),-20.6% (inactive),-13.3% (inactive)
CCCN1C=CC(=C2C(=O)c3ccccc3C2=O)C=C1,418,2% (inactive),16.6% (inactive),44.6,-7.6% (inactive),111,-0.377 (inactive),-6.2e-05 (inactive),0.00522 (inactive),29.8% (inactive),89.4% (active)
